# High-throughput results from PubChem.
# 12-hLO inh = qHTS Assay for Inhibitors of 12-hLO (12-human lipoxygenase). Potency, µM (doses to about 57.1 µM), for inactives: at the top dose activity change, negative = inhibition, hits mostly inhibitors. purified 12-hLO, xylenol orange hydroperoxide absorbance. hit rate 0.12% among 150,000. Polyunsaturated fatty acid lipoxygenase ALOX12 (Homo sapiens), P18054; active means well fitted curve in the direction sought with a large enough effect; inconclusive means small, poorly fitted or top-dose-only effect, or another doubt; inactive means no such curve, though single readings can be large; an effect the other way counts as inactive or inconclusive; further: potency means the concentration at half of the fitted maximal effect; nearly all actives have a fitted effect of over 55% in size
#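 Lipoxygenase turnover measured by absorbance at 573 and 405 nm after Fe-XO development. Human 12hLO 150 nM, arachidonate 40 uM, pH 7.0 Hepes buffer with detergent; 15 min compound preincubation, 30 min reaction.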
# HPGD block = qHTS Assay for Inhibitors of HPGD (15-Hydroxyprostaglandin Dehydrogenase); hit rate 4.3% among 150,000; AID 894, 2007; Potency, µM, without a hit: at the top dose activity change, negative = inhibition, hits mostly inhibitors; purified HPGD, NADH fluorescence kinetic, PGE2 substrate; further: potency means the concentration at half of the fitted maximal effect
# Target sequence (P15428 whole entry, looked up): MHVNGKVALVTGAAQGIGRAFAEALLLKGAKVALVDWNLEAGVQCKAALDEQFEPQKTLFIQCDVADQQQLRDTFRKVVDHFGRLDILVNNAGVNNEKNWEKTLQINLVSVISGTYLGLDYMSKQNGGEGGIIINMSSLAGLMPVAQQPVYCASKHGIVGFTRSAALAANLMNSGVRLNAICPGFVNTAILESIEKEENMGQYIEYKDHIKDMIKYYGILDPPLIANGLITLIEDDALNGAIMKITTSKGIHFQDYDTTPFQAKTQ
#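 NADH formation kinetics: reaction with 30 uM PGE2 and 1 mM NAD+ (final), 20 nM enzyme, Tris-HCl pH 8 with Tween 20, after 15 min compound preincubation at room temperature. Fluorescence change, last versus first of five reads.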
# ALDH1A1 inh = qHTS Assay for Inhibitors of Aldehyde Dehydrogenase 1 (ALDH1A1) | Aldehyde dehydrogenase 1A1 (Homo sapiens), P00352 | Purified ALDH1A1, NADH fluorescence, propionaldehyde substrate | Potency, µM (doses to about 75.3 µM), for inactives: top-dose activity, negative = inhibition, usual class: inhibitors | hit rate 7.3% among 220,000 | AID 1030, 2008;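 further: potency means the concentration at half of the fitted maximal effect; plate controls were no enzyme wells and a reference inhibitor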
# IMPase cell inh = qHTS Assay for Identifying the Cell-Membrane Permeable IMPase Inhibitors; Inositol monophosphatase 1 (Rattus norvegicus), P97697; CHO-M1 cells, IP1 accumulation, HTRF TR-FRET ratio; inhibition (IP1 accumulation), % at 46.1 µM; 120,000 tested, under 10 active; AID 901, 2007; active means well fitted curve in the direction sought with a large enough effect in the signal ratio, not every such curve was filed as active; inconclusive means small, poorly fitted or top-dose-only effect, or a change in a side signal; inactive means no such curve, though single readings can be large or run the other way; the % refers to the signal ratio;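 further: cells stimulated with carbachol in lithium chloride buffer; plate controls were DMSO basal wells for no effect and reference inhibitor wells for full effect; higher means more IMPase inhibition seen as more IP1 and lower FRET ratio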
# Target sequence (P97697 whole entry, looked up): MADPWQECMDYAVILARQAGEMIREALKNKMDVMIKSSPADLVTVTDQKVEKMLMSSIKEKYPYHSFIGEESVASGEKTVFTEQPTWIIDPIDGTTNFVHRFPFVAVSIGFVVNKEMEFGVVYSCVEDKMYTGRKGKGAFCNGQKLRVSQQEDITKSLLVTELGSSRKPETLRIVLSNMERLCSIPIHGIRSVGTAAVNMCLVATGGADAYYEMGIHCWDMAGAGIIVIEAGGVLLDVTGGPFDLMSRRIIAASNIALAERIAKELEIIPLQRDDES
#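 Cellular IMPase inhibition is scored as a rise in cytosolic IP1, detected by competitive TR-FRET between d2-labelled IP1 and a europium anti-IP1 antibody. M1-expressing CHO cells were stimulated with carbachol for 30 min at 37C, with lithium (50 mM LiCl) present in the buffer.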
# IMPase Li cell = qHTS Assay for Identifying the Cell-Membrane Permeable IMPase Inhibitors: Potentiation with Lithium. Potency, µM (titrated, usually from 59.4 µM), without a hit: at the highest dose activity, negative = IMPase inhibition, actives largely listed as inhibitors. CHO-M1 cells, IP1 TR-FRET (IP-One), carbachol + lithium. hit rate 0.35% among 210,000; active means well fitted curve in the direction sought with a large enough effect; inconclusive means small, poorly fitted or top-dose-only effect, or another doubt; inactive means no such curve, though single readings can be large; an effect the other way counts as inactive or inconclusive;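 further: IP1 builds up when IMPase is blocked and the TR-FRET signal falls; potency means the concentration at half of the fitted maximal effect; plate controls were basal vehicle for no effect and high inhibitor control for full effect; nearly all actives have a fitted effect of over 50% in size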
#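 Steps: plate 2000 CHO-M1 cells per well and culture 16–30 h; add compound and lithium; incubate 30 min, 37C; add d2-IP1 tracer and Eu cryptate anti-IP1 antibody in lysis buffer; read after 10 min at room temperature.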
# PNC inhibitor = High Content Assay for Compounds that inhibit the Assembly of the Perinucleolar Compartment. hit rate 3.1% among 140,000. PC3M PTB-GFP, PNC prevalence imaging, 16 h; stronger effect = lower value. activity change (PNC), negative = inhibition, % at 10 µM;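 active means readout at or below -70, meaning at least 70% loss of cells showing the perinucleolar compartment, a nuclear body marking cancer cells; inconclusive means readout between -30 and a set limit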;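 further: plate controls were DMSO wells for no effect and camptothecin positive control wells for full effect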
#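 Compounds are pinned in duplicate onto adhered PC3M cells stably expressing GFP-tagged PTB and incubated 16 h at 37 C. Cells are then fixed, nuclei stained with Hoechst, and PNC-positive cells counted.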
# * marks the source's active call; other numbers are inactive results; u = inconclusive; x = no result shown; [ ] = remark or other dose. A selection: hits, their analogues and other compounds. The true share with any hit is near 11%. Unless noted, the call rests on the fitted dose curve; in most records, active means well fitted inhibition curve with a large enough effect (not every such curve was filed as active); inconclusive means small, poorly fitted or top-dose-only effect, or another doubt; inactive means no such curve, though single readings can be large or run the other way. Unless noted, on the % scale 0 is the no-effect control and ±100 the full control effect.
SMILES,12-hLO inh,HPGD block,ALDH1A1 inh,IMPase cell inh,IMPase Li cell,PNC inhibitor
CCOC(=O)N/N=C1/C[C@@H](O)[C@@H](O)[C@@H]2[C@@H]3C(=O)N(c4cccc(Oc5ccccc5)c4)C(=O)[C@H]3CC[C@@H]12,x,x,22%[13.5 µM],x,x,x
O=C1N=c2ccccc2=C1c1[nH]c(=S)[nH]c1O,-3%,-26%,11µM*,3,8%,30
CCOC(=O)c1cc(CC)sc1/N=C/C1C(=O)CC(C)(C)CC1=O,0%,-4%,11µM*,-4,8%,u
COc1cc(C2CC(=O)N3CN(c4ccccc4C)CSC3=C2C#N)cc(OC)c1OC (stereo not given),u,28µM*,2.8µM*,-4,-27%[38.3 µM],8
CCn1c(O)c(N=NC(=O)CNc2ccc(C)cc2)c2ccccc21,-2%,-5%,-16%,x,6%,7
CCc1nc2nc(C)c(NS(=O)(=O)c3ccc(C(C)(C)C)cc3)c(=O)n2[nH]1,x,x,x,-8,x,x
COC(=O)c1c(CSc2ccc(C)c(C)c2)noc1C(=O)NCc1ccc(OC)cc1,-8%,7.1µM*,u,-3,34%[38.3 µM],10
COC(=O)N[C@H](c1ccccc1)[C@@]1(C)C[C@@H]1[C@@H](C)C(=O)Nc1ccc2ccccc2c1,u,-23%,7.9µM*,x,25%,x
COCC(=O)Nc1sc2c(c1C(=O)OC)CCC(C)C2 (stereo not given),u,-10%,u,-16,8%[38.3 µM],-8
Cc1sc(NC(=O)CCC(=O)O)c(C(N)=O)c1-c1ccccc1,-5%,14µM*,13µM*,x,-4%,u
CCOc1cccc(/C=C2\NC(=S)N(c3ccccc3)C2=O)c1O,x,x,20µM*,x,x,x
Cc1cc(=O)n(-c2ccc(O)cc2)[nH]1,-11%,-9%,0.79µM*,9,-1%[38.3 µM],11
COc1ccc(C(=O)/C=C/N(C)C)cc1,-24%,25µM*,7.9µM*,-1,-3%,-80*
N[C@@H](C(=O)O)c1cc(O)ccc1Cl,-6%,-28%,-8%,-3,12%,x
COc1ccc(/C=C/C(=O)Nc2sc3c(c2C(N)=O)CCC(C)C3)cc1OC (stereo not given),x,x,x,0,x,x
CCOc1ccc(S(=O)(=O)N/N=C(\C)c2ccc(OC)cc2OC)cc1,x,x,22µM*,x,1%,x
COc1ccc(OC)c(C2C(C#N)=C(N)Oc3cc(N)ccc32)c1 (stereo not given),-19%,-7%,11µM*,8,19%[38.3 µM],13
O=C(c1cccc(Br)c1)N1CCN(C(=O)N2CCCCC2)CC1,-6%,-1%,u,9,-2%,u
COC(=O)c1c(NC(=O)CSc2ncnc3c2cnn3-c2ccccc2Cl)sc2c1CCCC2,-1%,-16%,u,-1,12%,-18
CCOc1ccc(N(CC(=O)Nc2ccccc2C(=O)NC(C)CC)S(C)(=O)=O)cc1 (stereo not given),-1%,-14%,-10%,x,1%,33
COc1cc([C@H]2c3cc4c(cc3[C@@H](O[C@H]3O[C@H]5CO[C@@H](C)O[C@H]5[C@@H](O)[C@@H]3O)[C@@H]3COC(=O)[C@H]23)OCO4)cc(OC)c1O,-3%[25.6 µM],3%,2%[20.9 µM],4[20.6 µM],-2%,x
CC1CCC(C(C)C)C(OC(=O)CSc2nccc(=O)[nH]2)C1 (stereo not given),3%,-2%,25µM*,4,4%[38.3 µM],22
COc1cccc(Cn2c(=O)c(-c3cccs3)nc3cnc(OC)nc32)c1,x,x,u,x,3%,x
OCc1ccncc1.OCc1ccncc1.[Cl][Pt]([Cl])([Cl])[Cl],-17%[11.4 µM],u,2.8µM*,x,7%,x
Cc1ccccc1NC(=S)NCc1ccc(Cl)cc1,u,16µM*,u,x,7%,42
O=C(COC(=O)C1CC2C=CC1C2)Nc1ccccc1F (stereo not given),x,x,13µM*,x,8%,x
COc1ccc(COC(=O)N/N=C2/C[C@@H](O)[C@@H](O)[C@@H]3[C@H]4C(=O)N(c5ccc(F)cc5F)C(=O)[C@@H]4CC[C@@H]23)cc1,x,x,-3%[13.5 µM],x,x,x
